# Out of some 2,000 compounds screened, about 250 (12%) were called active. The list comes from a sample in which actives are over-represented; it also holds similar structures and randomly drawn compounds. A number with no mark means an inactive call. Cut-off read from the data, not from the text of the source: active = hERG blockade below about -20% or above about 20%; inactive = in between.
# Target: Voltage-gated inwardly rectifying potassium channel KCNH2 (Homo sapiens) (UniProt Q12809)
# Assay: KCNH2 potassium channel function modulators, cell-based (AID 376);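 note: 0% = buffer alone and 100% = reference blocker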
# Conditions: hERG-expressing cells, channel activity single-concentration screen; concentration not given here
# Sequence of Voltage-gated inwardly rectifying potassium channel KCNH2 (Homo sapiens) (Q12809 whole entry, looked up): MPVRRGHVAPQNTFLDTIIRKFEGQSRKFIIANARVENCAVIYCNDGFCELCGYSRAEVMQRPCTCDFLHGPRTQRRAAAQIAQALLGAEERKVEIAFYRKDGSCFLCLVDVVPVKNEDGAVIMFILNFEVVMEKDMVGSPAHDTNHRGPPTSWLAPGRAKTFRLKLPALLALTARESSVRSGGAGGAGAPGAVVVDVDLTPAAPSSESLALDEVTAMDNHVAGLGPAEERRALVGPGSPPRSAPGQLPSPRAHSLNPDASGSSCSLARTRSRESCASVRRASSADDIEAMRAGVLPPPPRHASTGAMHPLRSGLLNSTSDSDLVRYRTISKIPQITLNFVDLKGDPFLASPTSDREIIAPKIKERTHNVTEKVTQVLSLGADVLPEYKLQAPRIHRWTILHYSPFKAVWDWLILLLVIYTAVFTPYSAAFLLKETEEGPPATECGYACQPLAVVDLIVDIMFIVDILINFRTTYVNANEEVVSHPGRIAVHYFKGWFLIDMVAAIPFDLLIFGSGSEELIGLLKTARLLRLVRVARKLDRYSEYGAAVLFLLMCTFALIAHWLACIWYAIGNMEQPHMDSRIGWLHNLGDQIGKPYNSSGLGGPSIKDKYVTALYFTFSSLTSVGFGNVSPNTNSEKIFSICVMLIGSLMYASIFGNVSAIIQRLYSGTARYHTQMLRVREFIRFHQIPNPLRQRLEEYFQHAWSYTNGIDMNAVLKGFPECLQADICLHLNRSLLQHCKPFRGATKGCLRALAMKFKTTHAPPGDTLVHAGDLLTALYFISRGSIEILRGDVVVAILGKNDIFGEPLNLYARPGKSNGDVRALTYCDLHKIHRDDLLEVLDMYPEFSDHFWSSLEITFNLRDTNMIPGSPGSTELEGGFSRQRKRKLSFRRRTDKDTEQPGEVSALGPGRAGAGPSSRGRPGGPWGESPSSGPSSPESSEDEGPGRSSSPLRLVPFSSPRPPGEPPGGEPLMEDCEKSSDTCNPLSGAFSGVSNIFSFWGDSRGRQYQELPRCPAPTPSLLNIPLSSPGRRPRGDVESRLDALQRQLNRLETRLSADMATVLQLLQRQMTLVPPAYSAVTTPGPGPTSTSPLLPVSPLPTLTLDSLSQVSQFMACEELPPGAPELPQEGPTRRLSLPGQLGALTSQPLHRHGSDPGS
row,Compound,hERG blockade
1,C[n+]1cccc(C=Cc2ccc3cccc(O)c3n2)c1,48.1% (active)
2,O=C(O)CSc1ccc(N=C=S)cc1,3.98%
3,O=C(O)c1ccc(CNCc2ccccc2)cc1,-8.86%
4,NC(=[SH+])[N-]N=Cc1ccccn1.O=S(=O)([O-])O.[Fe],8.22%
5,Cn1c(=O)c2c(nc(NCCNc3nc4c(c(=O)n(C)c(=O)n4C)n3C)n2C)n(C)c1=O,-7.81%
6,CN(CC(=O)O)Cc1c(O)c(Cl)cc(Cl)c1Cl,-16.4%
7,O=C1CSC(=S)N1N=Cc1ccc(Cl)c([N+](=O)[O-])c1,8.8%
8,Oc1ccc(Cl)cc1Sc1cc(Cl)ccc1O,36.8% (active)
9,OCC1OC(n2cnc3c(C=C(O)c4ccccc4)ncnc32)C(O)C1O (stereo not drawn),9.21%
10,CN(N=Cc1ccccc1O)c1ccc2ccccc2n1,-0.991%
11,O=C(O)CSC1=NCCN1,-1.36%
12,NCCSCCc1ccccc1,-4.22%
13,O=[N+]([O-])c1ccc2c(c1)S(=O)c1ccccc1-2 (stereo not drawn),13.4%
14,NC(CC(=O)Nc1cc(C(F)(F)F)ccc1Cl)=NO,15.2%
15,CN(C)CCCN=C(N)N,-7.66%
16,Cc1cc(C(=O)CSC(=S)SC(C)(C)C)ccc1Cl,8.12%
17,CCCC(c1cc(C(C)(C)C)c(O)cc1C)c1cc(C(C)(C)C)c(O)cc1C,4.17%
18,[Cu+2].[NH-]C(CC(=O)O)C(=O)O.[NH-]C(CC(=O)O)C(=O)O (stereo not drawn),16.8%
19,O=c1oc2ccccc2c(O)c1C=Nc1nc(-c2ccc(O)c(O)c2)cs1,-3.45%
20,c1ccc(CSc2nnc3c4ccccc4c4ccccc4c3n2)cc1,-3.1%
21,CCN(CCO)CC1CCCC2CCCCC21 (stereo not drawn),-6.41%
22,NN=C1CC(=O)NC(=O)N1,-9.37%
23,Nc1cc2c(nc3c4ccccc4c(N)cc3[n+]2-c2cccc3ccccc23)c2ccccc12 (tested in a mixture with another compound),51.9% (active)

row,Compound,hERG blockade
1,ON(CCc1ccncc1)Cc1ccccc1,-10.6%
2,OCCNC1c2cc(Cl)ccc2-c2c(Cl)cc(Cl)cc21 (stereo not drawn),46.9% (active)
3,NC(Cc1c[nH]c2ccc([N+](=O)[O-])cc12)C(=O)O (stereo not drawn),7.32%
4,CC(SCc1ccccc1)C(=O)O (stereo not drawn),3.31%
5,c1ccc([P+](CC[P+](c2ccccc2)(c2ccccc2)c2ccccc2)(c2ccccc2)c2ccccc2)cc1,11.7%
6,COc1ccc(CC(O)CN2CCOCC2)cc1 (stereo not drawn),-3.36%
7,O=C(O)c1nn(-c2ccccc2-c2n[nH]c(=O)[nH]c2=O)c(=O)[nH]c1=O,7.69%
8,c1ccc2sc(SCN(C3CCCCC3)C3CCCCC3)nc2c1,12.7%
9,O=C(O)C(Cc1ccnc2ccccc12)=NO,-22.9% (active)
10,CC(=NS(=O)(=O)c1ccc(Cl)c(Cl)c1)OCC(C)(C)C,21.3% (active)
11,O=C(O)c1c(-c2c3ccc(=O)cc-3oc3cc(O)ccc23)cc2ccccc2c1-c1ccccc1,11.7%
12,Clc1cc2c(c(CSC3=NCN(CC4CC4)CN3)c1)OCOC2,8.37%
13,CC(CCc1nc2ccccc2s1)(c1ccc(O)cc1)c1ccc(O)cc1,24% (active)
14,O=C1c2ccccc2C(=O)c2c1ccc(N1C(=O)c3ccccc3C1=O)c2-c1c(N2C(=O)c3ccccc3C2=O)ccc2c1C(=O)c1ccccc1C2=O,15.5%
15,COc1ccc2nc3cc(Cl)ccc3c(Nc3ccc(O)c(CN4CCN(C)CC4)c3)c2c1,61.7% (active)
16,Cc1cccc(Cl)c1NCC(O)CN1CCN(C)CC1 (stereo not drawn),-2.1%
17,COc1cccc2c1C(=O)c1c(O)c3c(c(O)c1C2=O)CC(O)(C(=O)CO)CC3OC1CC(N)C(O)C(C)O1.[W] (stereo not drawn),0.939%
18,Nc1c(S(N)(=O)=O)cc(S(N)(=O)=O)cc1S(N)(=O)=O,11.4%
19,NC(C(=O)O)C(O)c1cnc[nH]1 (stereo not drawn),2.25%
20,C[N+]1(C)CCc2cc(O)c(O)cc2C1Cc1ccc(O)c(O)c1 (stereo not drawn),-10.5%
21,Cc1cc2ccc(OC(=O)c3ccc(N=C(N)N)cc3)cc2oc1=O,13.7%
22,C(=NNc1nnc2c(n1)[nH]c1ccccc12)c1cccnc1,9.9%
23,O=C(C[n+]1ccc2ccccc2c1)c1ccc2ccc3ccccc3c2c1,37.2% (active)

row,Compound,hERG blockade
1,CN(C)CCN(c1ccccn1)c1ccccn1,-15.1%
2,O=S(=O)(O)c1cc(O)c2c(O)c(N=Nc3cccc4ccccc34)c(S(=O)(=O)O)cc2c1,9.29%
3,NC(=O)CS(=O)CC(N)C(=O)O (stereo not drawn),5.23%
4,Cc1cc(Nc2ccc(N=Nc3ccc(O)c4ncccc34)cc2)nc(C)n1,7.41%
5,O=C(O)c1cc(=O)[nH]c(SCc2ccccc2)n1,0.275%
6,COc1ccc(C(O)c2ccccn2)cc1 (stereo not drawn),3.46%
7,CN1CCc2ccccc2C1Cc1ccccc1NC(=O)c1sc2ccccc2c1Cl (stereo not drawn),23.1% (active)
8,Oc1cc(CN2COc3ccccc32)c(O)cc1CNC1CCCCC1,6.98%
9,O=C(O)C1CCCCC1c1c2ccc(=O)c(O)c-2oc2c(O)c(O)ccc12 (stereo not drawn),-2.68%
10,CNC1NC(=O)c2ccccc2N1Cc1ccc(F)cc1 (stereo not drawn),9.53%
11,Cc1cc(Cl)nc(NC(=O)CSc2ccc(Cl)cc2)n1,-7.4%
12,CN(C)CCNc1ccccn1,5.77%
13,CC(C)C1OC(=O)C=CC=CC=CC=CC=CCC(O)C(C)C(O)CC(O)CC(O)CC(O)CC(O)CC(O)CC(O)C=CC1C (stereo not drawn),5.61%
14,c1ccc(COC2NCCN2Cc2ccccc2)cc1 (stereo not drawn),7.69%
15,C(=Nc1ccc2c(c1)Cc1ccccc1-2)c1ccccn1,-16.5%
16,OCC1OC(N2CCN(C3OC(CO)C(O)C(O)C3O)CC2)C(O)C(O)C1O (stereo not drawn),-5.49%
17,Oc1ccc(Cl)cc1Cc1cc(Cl)cc(Cc2cc(Cl)ccc2O)c1O,20.3% (active)
18,Cc1ncn(-c2ccccc2O)c1C,-3.27%
19,O=C1CN2CCN(CC2)CC(=O)Nc2ccc(cc2)S(=O)(=O)c2ccc(cc2)NC(=O)CN2CCN(CC2)CC(=O)Nc2ccc(cc2)S(=O)(=O)c2ccc(cc2)N1,6.34%
20,CC(C)(N=NC(C)(C)C(=N)N)C(=N)N,63.7% (active)
21,O=C(O)C1C2CCC(O2)C1C(=O)Nc1cccc2cccnc12 (stereo not drawn),-5.21%
22,O=C(O)C(Cc1cc(I)c(O)c(I)c1)C1CCCCC1 (stereo not drawn),35.2% (active)

# — PubChem BioAssay AID376 (PDSP, 2006)
